Screens from PubChem.
A selection: hits, their analogues and other compounds. The true share with any hit is near 6.6%.
KB-V1 MDR tox: kills drug-selected multidrug resistant KB-V1 cells. KB-V1 MDR cells viability, CellTiter-Glo, 72 h. Potency, µM (top dose mostly 46.1 µM), hits mostly cytotoxic. actives 3.4% (n = 400,000); further: nearly all actives have a fitted effect of over 60% in size
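Drug-selected KB-V1 cells, grown in DMEM lacking phenol red with 10% FBS, receive compound titrations; after three days at 37 degrees C, surviving cell ATP is quantified by CellTiter-Glo luminescence and responses normalized and curve-fitted.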
SW480 rerep: inducers of DNA re-replication in SW480 colon cancer cells; AID 624297; Potency, µM (doses to about 46.1 µM), hits mostly activators; SW480 DNA re-replication, Hoechst DNA content imaging, 48 h; actives 1.8% (n = 340,000); further: nearly all actives have a fitted effect of over 55% in size
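First, 250 cells per well were seeded. Next, compound or vehicle (23 nL) was pinned in, plates sat 48 hr at 37 C. Finally Hoechst was added for 40 min before fluorescence scanning.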
RGS4 inhibitor: human RGS4 inhibition. P49798. Transcreener GDP fluorescence polarization, RGS4-accelerated GTP hydrolysis. Potency, µM (top dose mostly 114 µM), usual class: inhibitors. actives 0.039% (n = 390,000); further: nearly all actives have a fitted effect of over 75% in size
Target sequence (P49798 whole entry, looked up): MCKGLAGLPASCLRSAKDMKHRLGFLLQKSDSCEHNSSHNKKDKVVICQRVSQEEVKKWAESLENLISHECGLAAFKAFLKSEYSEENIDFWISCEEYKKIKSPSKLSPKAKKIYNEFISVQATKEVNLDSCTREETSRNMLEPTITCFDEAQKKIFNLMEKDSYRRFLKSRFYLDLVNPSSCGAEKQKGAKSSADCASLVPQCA
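MLSMR compounds (23 nl, pin-transferred) preincubated 10 min at room temperature with a 500nM (2x) first reagent, then RGS4 at 900nM (2x) plus Transcreener GDP mix added; fluorescence polarization (620/688 nm) read before and after 90 min at 30 °C.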
KB-3-1 cytotox: KB-3-1 parental cell cytotoxicity. KB-3-1 viability, CellTiter-Glo ATP luminescence, 72 h. Potency, µM (highest dose often 46.1 µM), most hits filed as cytotoxic. actives 1.4% (n = 400,000); further: nearly all actives have a fitted effect of over 60% in size
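KB-3-1 parental drug-naive adenocarcinoma cells in DMEM/10% FBS, incubated 72 h at 37 C with pin-transferred compounds across a concentration series. Viability by CellTiter-Glo luminescence; concentration-response curves fitted after normalization.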
PTAP TSG101 blk: blocks PTAP/TSG101 interaction to inhibit HIV-1 budding; 340,000 tested, under 10 active; Potency, µM (highest dose often 115 µM), hits mostly inhibitors; Q99816; Fluorescence polarization, FITC-PTAP peptide / Tsg101 binding; active means well fitted inhibition curve with a large enough effect in the main read-out, with a control signal flat, not every such curve was filed as active; inconclusive means small, poorly fitted or top-dose-only effect, or effect the other way, or a change in a side signal; inactive means no such curve, though single readings can be large or run the other way
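Steps: Tsg101 binding domain dispensed (10 uM final), compounds pinned in DMSO, FITC-labeled PTAP-motif peptide added (50 nM final); after 20 min binding at room temperature, polarization measured.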
MCF10A rereplic: DNA re-replication induction in MCF 10a cells. AID 624296. Potency, µM (top dose mostly 46.1 µM), hits mostly activators. MCF 10A DNA re-replication, Hoechst nuclear intensity, 48 h. actives 2.9% (n = 350,000); further: nearly all actives have a fitted effect of over 50% in size
Hits are given with their value; [ ] = dose if it differs, or a comment. Unless noted, the call rests on the fitted dose curve; in most records, active means well fitted curve in the direction sought with a large enough effect; inconclusive means small, poorly fitted or top-dose-only effect, or another doubt; inactive means no such curve, though single readings can be large; an effect the other way counts as inactive or inconclusive.

`COc1ccc(-c2nc(CN3CCC(C(=O)NCCCOC(C)C)CC3)c(C)o2)cc1OC` gave KB-V1 MDR tox inactive, RGS4 inhibitor inactive and KB-3-1 cytotox inactive.
`O=C(/C=C/c1ccco1)NC(=S)Nc1cccc(-c2nc3ccccc3s2)c1` gave KB-V1 MDR tox 6.5µM, SW480 rerep inconclusive, RGS4 inhibitor inactive[11.4 µM], KB-3-1 cytotox 8.2µM, PTAP TSG101 blk inactive and MCF10A rereplic 5.8µM.
For OCCC1CN(CCCc2ccccc2)CCN1CCc1ccccc1 (centres undefined) the results were KB-V1 MDR tox inactive, SW480 rerep inactive, RGS4 inhibitor inactive, KB-3-1 cytotox inactive, PTAP TSG101 blk inactive and MCF10A rereplic 20.6µM.
Screening CCN(CC)c1nn2c(=O)c(C(=O)NCc3ccc(OC)cc3OC)cnc2s1 returned RGS4 inhibitor inactive.
For Cc1nn(-c2ccccc2)c2c1cc1c(=O)n(C)c(=O)nc-1n2-c1cccc(Cl)c1 the results were KB-V1 MDR tox inactive, RGS4 inhibitor inactive and KB-3-1 cytotox inactive.
COc1ccc(-c2cc(C(F)(F)F)nc(SCC(=O)N(C)Cc3cn(C)nc3C)n2)cc1OC was read as KB-V1 MDR tox 18µM, SW480 rerep inactive, RGS4 inhibitor inactive, KB-3-1 cytotox inconclusive, PTAP TSG101 blk inactive and MCF10A rereplic inconclusive.
Screening N#Cc1ccc(NC2c3ccccc3CC2O)cc1 (centres undefined) returned KB-V1 MDR tox 18µM, SW480 rerep inactive, RGS4 inhibitor inactive, KB-3-1 cytotox inconclusive, PTAP TSG101 blk inactive and MCF10A rereplic inactive.
Screening COc1ccc(/C=N/NC(=O)c2[nH]nc3c2CCc2ccccc2-3)cc1OC returned KB-V1 MDR tox inactive, SW480 rerep inconclusive, RGS4 inhibitor inconclusive, KB-3-1 cytotox inconclusive, PTAP TSG101 blk inactive and MCF10A rereplic 5.17µM.
For Cc1ccc(C(C)C)cc1OCC(=O)NCCCn1ccnc1 the results were KB-V1 MDR tox inactive, SW480 rerep inactive, RGS4 inhibitor inactive, KB-3-1 cytotox inactive, PTAP TSG101 blk inactive and MCF10A rereplic 1.46µM.
Screening CN(C)c1cccc(C(=O)OCC(=O)N2CCc3ccccc3C2)c1 returned KB-V1 MDR tox inactive, SW480 rerep inactive, RGS4 inhibitor inactive, KB-3-1 cytotox inactive, PTAP TSG101 blk inactive and MCF10A rereplic inactive.
Screening Clc1cc2cccnc2c2ccccc12 returned KB-V1 MDR tox inactive, SW480 rerep inactive, RGS4 inhibitor inactive, KB-3-1 cytotox inactive, PTAP TSG101 blk inactive and MCF10A rereplic inactive.
For COc1ccc(/C=C/C(=O)N(CC(C)C)CC(C)C)cc1Br the results were KB-V1 MDR tox 21µM, SW480 rerep inconclusive, RGS4 inhibitor inactive, KB-3-1 cytotox inactive, PTAP TSG101 blk inactive and MCF10A rereplic inconclusive.
For CCNC(=O)C1CCCN1S(=O)(=O)c1ccc(C)cc1 (centres undefined) the results were KB-V1 MDR tox inactive, SW480 rerep inactive, RGS4 inhibitor inactive, KB-3-1 cytotox inactive, PTAP TSG101 blk inactive and MCF10A rereplic 20.6µM.
For CCCOc1cccc(C(=O)N(Cc2ccc(OC)c(OC)c2)C2CCS(=O)(=O)C2)c1 (centres undefined) the results were KB-V1 MDR tox 16µM, SW480 rerep inactive, RGS4 inhibitor inactive, KB-3-1 cytotox inactive, PTAP TSG101 blk inactive and MCF10A rereplic inactive.
Screening CCN(CC)c1ccc2c(C)c(CO)c(=O)oc2c1 returned KB-V1 MDR tox inactive, SW480 rerep 13µM, RGS4 inhibitor inactive, KB-3-1 cytotox inactive, PTAP TSG101 blk inactive and MCF10A rereplic inconclusive.
`O=C(Nc1ccc(-c2ccccc2)cc1)c1ccccc1` gave KB-V1 MDR tox inactive, SW480 rerep inactive, RGS4 inhibitor inactive, KB-3-1 cytotox 21µM, PTAP TSG101 blk inactive and MCF10A rereplic inconclusive.
Screening CCOc1ccc(/C=C/c2nc(C#N)c(Nc3ccc(OCC)cc3)o2)cc1 returned RGS4 inhibitor inactive.
